Measured values from PubChem BioAssay (NCI).
This is part of a sample that, as a whole, favours compounds with a hit. Of some 83,000 tested, about 20% had one in any assay.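 Percent growth is the endpoint: 0 to 100 indicates growth inhibition (40 means 60% inhibition), 0 means no net growth, and negative values indicate cell death.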 Values without a mark were called inactive. Active and inactive are the calls of the source. Rule for the calls: active = growth percent below 10; inactive = the rest.

Test system: NCI-H322M lung
Experiment: NCI-60 one-dose screen, 48 h (100 = growth as untreated, 0 = no growth, -100 = all killed)
Conditions: 10 µM

Row | SMILES | growth
1 | COc1ccc(CSc2nc3cc(OC)c(OC)cc3c(=O)n2-c2ccc(OC)cc2OC)cc1 | 80.6%
2 | CCCCCCN=C(N)CCCCCCCCCCC(N)=NCCCCCC | 62.4%
3 | O=C(COCc1c(-c2ccccc2)no[n+]1[O-])Nc1nc(-c2ccc(Cl)cc2)cs1 | 104%
4 | O=[N+]([O-])c1ccc2c(c1)Cc1cc(I)ccc1-2 | 104%
5 | CN(C)CCCN(Cc1ccccc1O)C(=S)Nc1ccc(Cl)cc1 | 98.1%
6 | CS(=O)(=O)Nc1ccc(Nc2c3ccccc3nc3cc(Cl)ccc23)cc1 | 50.6%
7 | COc1ccc(/C=C2\CCC3C(CCCC34OCCO4)C2=O)cc1 (stereo not given) | 79.5%

Test system: HOP-62 NSCLC
Experiment: as above
Conditions: 10 µM

Row | SMILES | growth
8 | COCCOC(=O)NC(=O)Nc1ccc(C(=O)c2ccc(Cl)cc2)cc1 | 28.5%
9 | Cc1cnc(C=O)c2cccc([N+](=O)[O-])c12 | 91.7%
10 | COc1ccc(-c2nc(SCC(=O)c3ccc(Br)cc3)[nH]c(=O)c2C#N)cc1 | 101%
11 | COc1cccc2c1C(=O)c1c(O)c3c(c(O)c1C2=O)C[C@@](O)(C(=O)COC(=O)c1ccccc1)C[C@@H]3OC1CC(N)C(O)C(C)O1 (stereo not given in full) | -96.8% (active)
12 | Fc1ccc2[nH]c3c(NCCCN4CCOCC4)ncnc3c2c1 | 32.7%
13 | CC(C)c1[nH]nc2c(NCc3ccc(-c4ccccn4)cc3)nc(SCCN)nc12 | -15.3% (active)
14 | COc1ccc(NC(=O)CCn2cnc3c(cc(-c4ccccc4)n3-c3ccccc3)c2=O)cc1 | 11.2%
15 | CNC(=O)c1cc(Oc2ccc(NC(=O)Nc3ccc(Cl)c(OC4CCCCC4)c3)c(F)c2)ccn1 | 70.5%
